Experimental data reported in publication PMC7862700, “An all-to-all approach to the identification of sequence-specific readers for epigenetic DNA modifications on cytosine”.

Experiments:
Experiment in all cases: DAPPL (digital affinity profiling via proximity ligation, sequencing); 10 mM Tris-HCl pH 7.5, 50 mM NaCl, 1 mM DTT, 4% glycerol, room temperature, 30 min; GST-TFs on glutathione beads, 16-mer random dsDNA library, 0.1% formaldehyde crosslink after washing; high values mean tight binding
Settings in all cases: protein: recombinant; tags: N-terminal GST; dsDNA, one strand shown
ERF = biological target: T1, ERF (Homo sapiens, UniProt P50548 1-548)
T1 sequence: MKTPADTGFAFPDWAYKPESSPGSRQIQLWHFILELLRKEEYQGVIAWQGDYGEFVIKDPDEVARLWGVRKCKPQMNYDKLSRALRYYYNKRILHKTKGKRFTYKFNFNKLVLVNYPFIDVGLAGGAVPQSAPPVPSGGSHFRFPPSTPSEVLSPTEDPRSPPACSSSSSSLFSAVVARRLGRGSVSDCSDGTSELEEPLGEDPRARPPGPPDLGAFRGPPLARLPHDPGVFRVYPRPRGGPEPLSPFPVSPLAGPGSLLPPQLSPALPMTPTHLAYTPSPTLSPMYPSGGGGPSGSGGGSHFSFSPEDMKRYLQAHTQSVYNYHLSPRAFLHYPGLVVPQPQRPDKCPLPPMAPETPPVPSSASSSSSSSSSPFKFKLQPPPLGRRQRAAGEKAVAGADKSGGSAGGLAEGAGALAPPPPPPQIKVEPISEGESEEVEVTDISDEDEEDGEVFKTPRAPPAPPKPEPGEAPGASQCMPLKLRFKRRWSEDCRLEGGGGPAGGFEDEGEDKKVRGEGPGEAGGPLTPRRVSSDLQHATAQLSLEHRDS
Method in brief: (§1)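 Pools of DNA-barcoded human transcription factors, expressed in yeast as GST fusions on glutathione beads and combined with a tag-only sample, were incubated with 200 nmole of a 16-mer random double-stranded DNA library. Incubation took 30 min at room temperature in Tris/NaCl/DTT/glycerol buffer and was followed by washing, 0.1% formaldehyde crosslinking, proximity ligation (BsaI/T4 ligase, 1 h, 37 °C), PCR amplification and sequencing on an Illumina NextSeq500. Binding signal is the ratio of a hexamer's read frequency for a factor to its frequency for the tag-only sample.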

ETV3L = biological target: T2, ETV3L (Homo sapiens, UniProt Q6ZN32 1-361)
T2 sequence: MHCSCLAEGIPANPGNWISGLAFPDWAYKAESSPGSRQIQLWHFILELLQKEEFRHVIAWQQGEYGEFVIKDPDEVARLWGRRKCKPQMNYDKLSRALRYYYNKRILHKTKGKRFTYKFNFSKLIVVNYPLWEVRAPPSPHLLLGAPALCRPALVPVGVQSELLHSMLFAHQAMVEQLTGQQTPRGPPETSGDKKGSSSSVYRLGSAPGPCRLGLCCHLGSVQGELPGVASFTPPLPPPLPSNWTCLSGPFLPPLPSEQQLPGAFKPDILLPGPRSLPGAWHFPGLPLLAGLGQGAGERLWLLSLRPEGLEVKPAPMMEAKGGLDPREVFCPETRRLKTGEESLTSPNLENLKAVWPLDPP
Method in brief: as §1

ETS2 = biological target: T3, ETS2 (Homo sapiens, UniProt P15036 1-469)
T3 sequence: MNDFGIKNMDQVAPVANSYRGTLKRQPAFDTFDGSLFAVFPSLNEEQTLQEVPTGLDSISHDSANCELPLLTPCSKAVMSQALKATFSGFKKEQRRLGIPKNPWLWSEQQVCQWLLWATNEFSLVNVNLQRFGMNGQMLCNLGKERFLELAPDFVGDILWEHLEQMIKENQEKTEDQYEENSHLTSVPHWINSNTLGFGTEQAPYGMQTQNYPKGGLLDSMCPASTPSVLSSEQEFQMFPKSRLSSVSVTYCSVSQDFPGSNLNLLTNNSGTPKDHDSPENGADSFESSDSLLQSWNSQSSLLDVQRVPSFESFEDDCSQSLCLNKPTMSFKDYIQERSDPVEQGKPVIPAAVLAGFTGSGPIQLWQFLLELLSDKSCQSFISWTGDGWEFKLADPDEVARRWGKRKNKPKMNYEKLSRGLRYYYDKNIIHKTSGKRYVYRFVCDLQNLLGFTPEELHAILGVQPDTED
Method in brief: as §1

SPDEF = biological target: T4, SPDEF (Homo sapiens, UniProt O95238 1-335)
T4 sequence: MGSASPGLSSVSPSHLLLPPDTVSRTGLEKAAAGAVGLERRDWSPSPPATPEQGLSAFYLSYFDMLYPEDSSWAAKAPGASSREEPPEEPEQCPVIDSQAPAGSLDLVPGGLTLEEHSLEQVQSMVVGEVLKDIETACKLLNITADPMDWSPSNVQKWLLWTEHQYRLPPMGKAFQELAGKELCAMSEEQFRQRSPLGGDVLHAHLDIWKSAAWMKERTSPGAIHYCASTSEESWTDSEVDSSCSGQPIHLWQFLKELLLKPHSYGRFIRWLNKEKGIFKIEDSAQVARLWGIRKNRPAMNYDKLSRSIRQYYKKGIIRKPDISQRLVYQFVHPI
Method in brief: as §1

ETV7 = biological target: T5, ETV7 (Homo sapiens, UniProt Q9Y603 1-341)
T5 sequence: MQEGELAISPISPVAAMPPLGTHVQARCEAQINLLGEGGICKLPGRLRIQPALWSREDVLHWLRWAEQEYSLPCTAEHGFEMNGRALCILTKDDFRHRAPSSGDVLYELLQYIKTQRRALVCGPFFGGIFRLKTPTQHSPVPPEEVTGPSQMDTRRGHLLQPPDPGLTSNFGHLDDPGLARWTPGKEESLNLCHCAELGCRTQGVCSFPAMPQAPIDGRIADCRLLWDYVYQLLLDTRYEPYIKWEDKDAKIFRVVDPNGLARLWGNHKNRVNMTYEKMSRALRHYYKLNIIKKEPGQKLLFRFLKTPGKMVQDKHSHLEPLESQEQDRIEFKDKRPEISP
Method in brief: as §1

ELF5 = biological target: T6, ELF5 (Homo sapiens, UniProt Q9UKW6-2 1-255)
T6 sequence: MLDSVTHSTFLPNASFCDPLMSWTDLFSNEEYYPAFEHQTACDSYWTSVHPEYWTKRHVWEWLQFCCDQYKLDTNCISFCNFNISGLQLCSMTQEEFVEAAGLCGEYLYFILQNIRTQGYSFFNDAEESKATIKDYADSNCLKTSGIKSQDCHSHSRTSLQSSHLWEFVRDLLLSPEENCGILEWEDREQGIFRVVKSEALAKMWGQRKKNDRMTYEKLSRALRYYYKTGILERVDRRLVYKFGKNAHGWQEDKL
Method in brief: as §1

ETV3 = biological target: T7, ETV3 (Homo sapiens, UniProt P41162-2 1-143)
T7 sequence: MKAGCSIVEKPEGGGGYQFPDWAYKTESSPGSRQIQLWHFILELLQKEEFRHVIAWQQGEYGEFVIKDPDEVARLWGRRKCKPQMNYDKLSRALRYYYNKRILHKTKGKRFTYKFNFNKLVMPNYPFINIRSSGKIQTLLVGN
Method in brief: as §1

ETV6 = ETV6 (Homo sapiens, UniProt P41212 1-452)
Method in brief: as §1

Chain of ETV6 (P41212 whole entry): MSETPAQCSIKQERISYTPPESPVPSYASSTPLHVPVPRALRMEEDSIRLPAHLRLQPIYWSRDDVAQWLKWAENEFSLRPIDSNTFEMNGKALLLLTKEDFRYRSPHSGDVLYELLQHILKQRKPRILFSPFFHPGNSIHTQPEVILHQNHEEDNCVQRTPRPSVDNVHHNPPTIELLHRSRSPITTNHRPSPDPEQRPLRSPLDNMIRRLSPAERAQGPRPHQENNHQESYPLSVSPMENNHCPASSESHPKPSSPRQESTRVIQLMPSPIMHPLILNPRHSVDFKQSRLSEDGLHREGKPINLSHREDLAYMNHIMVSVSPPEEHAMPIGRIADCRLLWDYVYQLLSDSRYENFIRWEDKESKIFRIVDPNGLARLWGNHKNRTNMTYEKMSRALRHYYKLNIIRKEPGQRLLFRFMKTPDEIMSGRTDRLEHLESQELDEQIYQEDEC

Sequence	binding signal (ERF)	binding signal (ETV3L)	binding signal (ETS2)	binding signal (SPDEF)	binding signal (ETV7)	binding signal (ELF5)	binding signal (ETV3)	binding signal (ETV6)
AACGCT	1.26 fold enrichment (6-mer frequency, TF over GST control)	1.15 fold enrichment (6-mer frequency, TF over GST control)	1.13 fold enrichment (6-mer frequency, TF over GST control)	1.2 fold enrichment (6-mer frequency, TF over GST control)	1.24 fold enrichment (6-mer frequency, TF over GST control)	1.19 fold enrichment (6-mer frequency, TF over GST control)	1.24 fold enrichment (6-mer frequency, TF over GST control)	1.27 fold enrichment (6-mer frequency, TF over GST control)
TCCTTG	1.39 fold enrichment (6-mer frequency, TF over GST control)	1.29 fold enrichment (6-mer frequency, TF over GST control)	1.28 fold enrichment (6-mer frequency, TF over GST control)	1.48 fold enrichment (6-mer frequency, TF over GST control)	1.22 fold enrichment (6-mer frequency, TF over GST control)	1.95 fold enrichment (6-mer frequency, TF over GST control)	1.36 fold enrichment (6-mer frequency, TF over GST control)	1.19 fold enrichment (6-mer frequency, TF over GST control)
AATCAC	1.05 fold enrichment (6-mer frequency, TF over GST control)	1.12 fold enrichment (6-mer frequency, TF over GST control)	1.06 fold enrichment (6-mer frequency, TF over GST control)	1.05 fold enrichment (6-mer frequency, TF over GST control)	1.02 fold enrichment (6-mer frequency, TF over GST control)	1.09 fold enrichment (6-mer frequency, TF over GST control)	1.07 fold enrichment (6-mer frequency, TF over GST control)	1.09 fold enrichment (6-mer frequency, TF over GST control)
TTTCAC	1.44 fold enrichment (6-mer frequency, TF over GST control)	1.36 fold enrichment (6-mer frequency, TF over GST control)	1.32 fold enrichment (6-mer frequency, TF over GST control)	1.33 fold enrichment (6-mer frequency, TF over GST control)	1.4 fold enrichment (6-mer frequency, TF over GST control)	1.42 fold enrichment (6-mer frequency, TF over GST control)	1.32 fold enrichment (6-mer frequency, TF over GST control)	1.3 fold enrichment (6-mer frequency, TF over GST control)
TTCGCC	1.14 fold enrichment (6-mer frequency, TF over GST control)	1.27 fold enrichment (6-mer frequency, TF over GST control)	1.12 fold enrichment (6-mer frequency, TF over GST control)	1.1 fold enrichment (6-mer frequency, TF over GST control)	1.18 fold enrichment (6-mer frequency, TF over GST control)	1.04 fold enrichment (6-mer frequency, TF over GST control)	1.08 fold enrichment (6-mer frequency, TF over GST control)	1.16 fold enrichment (6-mer frequency, TF over GST control)
CTTGGT	1.34 fold enrichment (6-mer frequency, TF over GST control)	1.47 fold enrichment (6-mer frequency, TF over GST control)	1.45 fold enrichment (6-mer frequency, TF over GST control)	1.51 fold enrichment (6-mer frequency, TF over GST control)	1.49 fold enrichment (6-mer frequency, TF over GST control)	1.37 fold enrichment (6-mer frequency, TF over GST control)	1.34 fold enrichment (6-mer frequency, TF over GST control)	1.44 fold enrichment (6-mer frequency, TF over GST control)
TTAACG	1.15 fold enrichment (6-mer frequency, TF over GST control)	1.17 fold enrichment (6-mer frequency, TF over GST control)	1.23 fold enrichment (6-mer frequency, TF over GST control)	1.23 fold enrichment (6-mer frequency, TF over GST control)	1.13 fold enrichment (6-mer frequency, TF over GST control)	1.14 fold enrichment (6-mer frequency, TF over GST control)	1.16 fold enrichment (6-mer frequency, TF over GST control)	1.17 fold enrichment (6-mer frequency, TF over GST control)
AAAATG	1.21 fold enrichment (6-mer frequency, TF over GST control)	1.24 fold enrichment (6-mer frequency, TF over GST control)	1.21 fold enrichment (6-mer frequency, TF over GST control)	1.08 fold enrichment (6-mer frequency, TF over GST control)	1.28 fold enrichment (6-mer frequency, TF over GST control)	1.24 fold enrichment (6-mer frequency, TF over GST control)	1.2 fold enrichment (6-mer frequency, TF over GST control)	1.24 fold enrichment (6-mer frequency, TF over GST control)
CGTAAT	1.24 fold enrichment (6-mer frequency, TF over GST control)	1.25 fold enrichment (6-mer frequency, TF over GST control)	1.14 fold enrichment (6-mer frequency, TF over GST control)	1.19 fold enrichment (6-mer frequency, TF over GST control)	1.19 fold enrichment (6-mer frequency, TF over GST control)	1.2 fold enrichment (6-mer frequency, TF over GST control)	1.19 fold enrichment (6-mer frequency, TF over GST control)	1.2 fold enrichment (6-mer frequency, TF over GST control)
AACATT	1.33 fold enrichment (6-mer frequency, TF over GST control)	1.34 fold enrichment (6-mer frequency, TF over GST control)	1.29 fold enrichment (6-mer frequency, TF over GST control)	1.16 fold enrichment (6-mer frequency, TF over GST control)	1.36 fold enrichment (6-mer frequency, TF over GST control)	1.3 fold enrichment (6-mer frequency, TF over GST control)	1.32 fold enrichment (6-mer frequency, TF over GST control)	1.39 fold enrichment (6-mer frequency, TF over GST control)
ATTAAA	1.3 fold enrichment (6-mer frequency, TF over GST control)	1.24 fold enrichment (6-mer frequency, TF over GST control)	1.12 fold enrichment (6-mer frequency, TF over GST control)	1.14 fold enrichment (6-mer frequency, TF over GST control)	1.1 fold enrichment (6-mer frequency, TF over GST control)	1.12 fold enrichment (6-mer frequency, TF over GST control)	1.12 fold enrichment (6-mer frequency, TF over GST control)	1.18 fold enrichment (6-mer frequency, TF over GST control)
AATTCC	1.65 fold enrichment (6-mer frequency, TF over GST control)	1.87 fold enrichment (6-mer frequency, TF over GST control)	1.86 fold enrichment (6-mer frequency, TF over GST control)	1.98 fold enrichment (6-mer frequency, TF over GST control)	1.7 fold enrichment (6-mer frequency, TF over GST control)	2.39 fold enrichment (6-mer frequency, TF over GST control)	2.09 fold enrichment (6-mer frequency, TF over GST control)	1.97 fold enrichment (6-mer frequency, TF over GST control)
TTATTT	1.26 fold enrichment (6-mer frequency, TF over GST control)	1.38 fold enrichment (6-mer frequency, TF over GST control)	1.41 fold enrichment (6-mer frequency, TF over GST control)	1.19 fold enrichment (6-mer frequency, TF over GST control)	1.46 fold enrichment (6-mer frequency, TF over GST control)	1.43 fold enrichment (6-mer frequency, TF over GST control)	1.41 fold enrichment (6-mer frequency, TF over GST control)	1.4 fold enrichment (6-mer frequency, TF over GST control)
TCACAC	1.26 fold enrichment (6-mer frequency, TF over GST control)	1.32 fold enrichment (6-mer frequency, TF over GST control)	1.33 fold enrichment (6-mer frequency, TF over GST control)	1.16 fold enrichment (6-mer frequency, TF over GST control)	1.27 fold enrichment (6-mer frequency, TF over GST control)	1.26 fold enrichment (6-mer frequency, TF over GST control)	1.27 fold enrichment (6-mer frequency, TF over GST control)	1.33 fold enrichment (6-mer frequency, TF over GST control)
ACGAAA	1.34 fold enrichment (6-mer frequency, TF over GST control)	1.13 fold enrichment (6-mer frequency, TF over GST control)	1.15 fold enrichment (6-mer frequency, TF over GST control)	1.18 fold enrichment (6-mer frequency, TF over GST control)	1.23 fold enrichment (6-mer frequency, TF over GST control)	1.09 fold enrichment (6-mer frequency, TF over GST control)	1.03 fold enrichment (6-mer frequency, TF over GST control)	1.13 fold enrichment (6-mer frequency, TF over GST control)
